Reference: PubChem BioAssay (EPA / NIEHS)
“And” between values parts separate entries of the source, which are not always exact repeats. Identical values can stand only once. Some structures have more than one record in an assay (separate samples or runs), and their calls can disagree. The source made the active and inactive calls. How the source made its calls: active means hit-call score of the fitted dose curve at least 0.9, where 1 is the maximum; inactive means score below 0.9.

How the values were obtained:
[1] = BSK_CASM3C_SRB: Viability Assessment in the BioMAP Diversity Plus: CASM3C Assay (AID 2283050); conditions: primary human coronary artery smooth muscle cells;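 further: cells exposed to compound for 24 h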
[2] = read-out: Thrombomodulin, THBD (gene 7056); test: BSK_CASM3C_Thrombomodulin: BioMAP Diversity Plus: CASM3C Assay for Thrombomodulin Biomarker Activity (AID 2283051); conditions: primary human coronary artery smooth muscle cells; actives raise or lower the signal;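 further: thrombomodulin protein level measured by ELISA 24 h after dosing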
[3] = read-out: Tissue Factor, F3 (gene 2152); test: BSK_CASM3C_TissueFactor: BioMAP Diversity Plus: CASM3C Assay for Tissue Factor Biomarker Activity (AID 2283052); conditions: primary human coronary artery smooth muscle cells; actives raise or lower the signal;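 further: cell surface tissue factor protein level read by ELISA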
[4] = read-out: Interferon-gamma inducible Protein 10 (IP10), CXCL10 (gene 3627); test: BSK_hDFCGF_IP10: BioMAP Diversity Plus: hDFCGF Assay for Interferon-gamma inducible Protein 10 (IP10) Biomarker Activity (AID 2283053); conditions: primary human foreskin fibroblasts; actives raise or lower the signal
Procedure, shortened: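 Chemical-treated human skin fibroblasts (primary) were sampled at 24 h for IP-10 by ELISA. Both increases and decreases relative to DMSO were scored.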

[5] = read-out: Urokinase-type plasminogen activator receptor (uPAR), PLAUR (gene 5329); test: BSK_CASM3C_uPAR: BioMAP Diversity Plus: CASM3C Assay for Urokinase-type plasminogen activator receptor (uPAR) Biomarker Activity (AID 2283054); conditions: primary human coronary artery smooth muscle cells; actives raise or lower the signal;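 further: cell-surface uPAR protein level quantified by ELISA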
[6] = read-out: Vascular cell adhesion molecule 1 (VCAM1), VCAM1 (gene 7412); test: BSK_CASM3C_VCAM1: BioMAP Diversity Plus: CASM3C Assay for Vascular cell adhesion molecule 1 (VCAM1) Biomarker Activity (AID 2283055); conditions: primary human coronary artery smooth muscle cells; actives raise or lower the signal;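 further: VCAM-1 protein level quantified by ELISA on the cells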
[7] = read-out: Collagen III, COL3A1 (gene 1281); test: BSK_hDFCGF_CollagenIII: BioMAP Diversity Plus: hDFCGF Assay for Collagen III Biomarker Activity (AID 2283056); conditions: primary human foreskin fibroblasts; actives raise or lower the signal
Procedure, shortened: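 Human foreskin fibroblast primary cultures sampled 24 h after dosing; Collagen III quantified by ELISA. Signal fitted bidirectionally against DMSO baseline.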

[8] = read-out: Epidermal growth factor receptor (EGFR), EGFR (gene 1956); test: BSK_hDFCGF_EGFR: BioMAP Diversity Plus: hDFCGF Assay for Epidermal growth factor receptor (EGFR) Biomarker Activity (AID 2283057); conditions: primary human foreskin fibroblasts; actives raise or lower the signal
Procedure, shortened: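 Cell-based multiplexed assay in primary human foreskin fibroblasts. EGFR is read by ELISA 24 h after treatment and compared with DMSO controls.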

[9] = read-out: Interleukin-8 (IL8), CXCL8 (gene 3576); test: BSK_hDFCGF_IL8: BioMAP Diversity Plus: hDFCGF Assay for Interleukin-8 (IL8) Biomarker Activity (AID 2283058); conditions: primary human foreskin fibroblasts; actives raise or lower the signal
Procedure, shortened: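 Primary human foreskin fibroblasts (hDFCGF system) dosed with chemical; IL-8 measured by ELISA 24 hours later. Bidirectional curve fitting relative to DMSO baseline; cytotoxicity tracked in parallel cultures by SRB total protein staining.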

[10] = BSK_hDFCGF_Proliferation: Cell Proliferation Assessment in the BioMAP Diversity Plus: hDFCGF Assay (AID 2283059); conditions: primary human foreskin fibroblasts;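 further: curves fitted for both rise and fall of signal versus DMSO baseline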
Procedure, shortened: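 Steps: dose primary human dermal fibroblasts (foreskin); […] fix in 10% TCA; stain with 0.1% SRB; read 560 nm; fit gain or loss of signal against DMSO.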

[11] = BSK_hDFCGF_SRB: Viability Assessment in the BioMAP Diversity Plus: hDFCGF Assay (AID 2283061); conditions: primary human foreskin fibroblasts;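 further: cells exposed to compound for 24 h before the read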
Procedure, shortened: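 Human foreskin fibroblasts in 96-well plates were treated 24 h. Total protein was measured by 0.1% SRB staining after 10% TCA fixation, read at 560 nm. Data were fitted bidirectionally against DMSO.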

[12] = read-out: TIMP metallopeptidase inhibitor 1 (TIMP1), TIMP1 (gene 7076); test: BSK_hDFCGF_TIMP1: BioMAP Diversity Plus: hDFCGF Assay for TIMP metallopeptidase inhibitor 1 (TIMP1) Biomarker Activity (AID 2283062); conditions: primary human foreskin fibroblasts; actives raise or lower the signal
Procedure, shortened: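 Human foreskin fibroblast primary cultures dosed for 24 h; secreted/surface TIMP-1 quantified by ELISA. Bidirectional curve fitting against DMSO baseline; cytotoxicity tracked in parallel cultures by SRB total-protein staining.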

[13] = read-out: Monokine induced gamma interferon (MIG), CXCL9 (gene 4283); test: BSK_hDFCGF_MIG: BioMAP Diversity Plus: hDFCGF Assay for Monokine induced gamma interferon (MIG) Biomarker Activity (AID 2283063); conditions: primary human foreskin fibroblasts; actives raise or lower the signal
Procedure, shortened: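 MIG/CXCL9 measured by ELISA 24 h after dosing primary human skin fibroblasts. Activity fitted in both directions against DMSO controls. Cytotoxicity was checked in parallel cultures by SRB staining read at 560 nm.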

[14] = read-out: Matrix Metallopeptidase 1 (MMP1), MMP1 (gene 4312); test: BSK_hDFCGF_MMP1: BioMAP Diversity Plus: hDFCGF Assay for Matrix Metallopeptidase 1 (MMP1) Biomarker Activity (AID 2283064); conditions: primary human foreskin fibroblasts; actives raise or lower the signal
Procedure, shortened: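 Human foreskin fibroblasts exposed to chemical for 24 h; MMP1 detected by ELISA, with DMSO as baseline for bidirectional fitting.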

[15] = read-out: Vascular cell adhesion molecule 1 (VCAM1), VCAM1 (gene 7412); test: BSK_hDFCGF_VCAM1: BioMAP Diversity Plus: hDFCGF Assay for Vascular cell adhesion molecule 1 (VCAM1) Biomarker Activity (AID 2283065); conditions: primary human foreskin fibroblasts; actives raise or lower the signal;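 on AC50: VCAM-1 protein level quantified by ELISA after 24 h chemical exposure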
Procedure, shortened: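 Human foreskin fibroblast primary cells dosed with chemical, VCAM-1 measured by ELISA at 24 h. Bidirectional curve fitting relative to DMSO as negative control/baseline.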

[16] = read-out: Plasminogen activator inhibitor-1 (PAI1), SERPINE1 (gene 5054); test: BSK_hDFCGF_PAI1: BioMAP Diversity Plus: hDFCGF Assay for Plasminogen activator inhibitor-1 (PAI1) Biomarker Activity (AID 2283066); conditions: primary human foreskin fibroblasts; actives raise or lower the signal
Procedure, shortened: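 Human skin fibroblast cultures receive chemical for 24 h before PAI-1 is measured by ELISA; signal changes are fitted bidirectionally against DMSO-treated wells.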

[17] = read-out: Intercellular Adhesion Molecule 1 (ICAM1), ICAM1 (gene 3383); test: BSK_KF3CT_ICAM1: BioMAP Diversity Plus: KF3CT Assay for Intercellular Adhesion Molecule 1 (ICAM1) Biomarker Activity (AID 2283067); conditions: primary human keratinocytes with fibroblasts; actives raise or lower the signal
Procedure, shortened: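 Human keratinocyte–foreskin fibroblast co-culture was treated for 24 h. Cell-surface ICAM-1 was quantified by ELISA, fitted bidirectionally relative to DMSO. Cytotoxicity was checked in parallel cultures by SRB total-protein staining.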

[18] = read-out: Interferon-gamma inducible Protein 10 (IP10), CXCL10 (gene 3627); test: BSK_KF3CT_IP10: BioMAP Diversity Plus: KF3CT Assay for Interferon-gamma inducible Protein 10 (IP10) Biomarker Activity (AID 2283068); conditions: primary human keratinocytes with fibroblasts; actives raise or lower the signal
Procedure, shortened: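 KF3CT co-culture (keratinocytes + foreskin fibroblasts), 24 h compound, IP-10 by ELISA; bidirectional fit vs DMSO baseline.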

[19] = BSK_KF3CT_SRB: Viability Assessment in the BioMAP Diversity Plus: KF3CT Assay (AID 2283069); conditions: primary human keratinocytes with fibroblasts;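 further: read 24 h after compound addition; fitted for both signal gain and loss against DMSO baseline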
Procedure, shortened: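 Overt cytotoxicity is assessed as total protein by sulforhodamine B staining in parallel human skin co-cultures at 24 h after dosing. DMSO serves as negative control and baseline.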

[20] = read-out: Macrophage colony-stimulating factor (MCSF), CSF1 (gene 1435); test: BSK_hDFCGF_MCSF: BioMAP Diversity Plus: hDFCGF Assay for Macrophage colony-stimulating factor (MCSF) Biomarker Activity (AID 2283060); conditions: primary human foreskin fibroblasts; actives raise or lower the signal
Procedure, shortened: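 Human foreskin fibroblast primary cultures; M-CSF measured by ELISA 24 hours after chemical dosing. Bidirectional fitting relative to DMSO, with overt cytotoxicity tracked by parallel SRB total-protein staining (0.1% SRB, 10% TCA fixation, 560 nm).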

Measured: AC50

CNC(=S)S
inactive: [1] | [3] | [5] | [6] | [7] | [8] | [9] | [11] | [12] | [13] | [15] | [16] | [17] | [19]
active: [2] 9.42 µM | [4] 20 µM | [10] 20 µM | [14] 7.89 µM | [18] 20.7 µM

COc1cnc(OC)n2nc(NS(=O)(=O)c3c(OCC(F)F)cccc3C(F)(F)F)nc12
active: [12] 20 µM | [18] 34.2 µM
inactive: [1] | [2] | [3] | [4] | [5] | [6] | [7] | [8] | [9] | [10] | [20] | [11] | [12] | [13] | [14] | [15] | [16] | [17] | [18] | [19]

CC(Oc1ccc(Cl)cc1Cl)C(=O)O (centres undefined)
inactive: [1] | [2] | [3] | [4] | [5] | [6] | [7] | [8] | [9] | [10] | [11] | [12] | [13] | [14] | [15] | [16] | [17] | [18] | [19]

CO/C=C(/C(=O)OC)c1ccccc1Oc1cc(Oc2ccccc2C#N)ncn1
inactive: [1] | [2] | [3] | [4] | [5] | [6] | [8] | [9] | [10] | [20] | [12] | [13] | [14] | [15] | [16] | [17] | [18] | [19]
active: [4] 12.1 µM | [7] 16.9 µM [middle of 4 runs] | [10] 30.2 µM and 34.3 µM and 25.5 µM

C=CCC1=C(C)C(OC(=O)C2C(C=C(C)C)C2(C)C)CC1=O (centres undefined)
active: [2] 16.6 µM and 26.3 µM and 21 µM | [4] 31.7 µM [middle of 4 runs] | [6] 32.5 µM | [7] 21 µM [middle of 4 runs] | [9] 40.3 µM [middle of 4 runs] | [10] 16.5 µM [middle of 4 runs] | [12] 33.9 µM [middle of 4 runs] | [13] 38.9 µM [middle of 4 runs] | [14] 35.6 µM [middle of 4 runs] | [15] 28.7 µM [middle of 4 runs] | [16] 30.4 µM and 38.4 µM and 38.8 µM | [18] 35 µM and 31 µM and 29.2 µM | [19] 34.7 µM and 25.5 µM
inactive: [1] | [2] | [3] | [5] | [6] | [8] | [17] | [18] | [19]

CCCCOC(=O)c1ccccc1C(=O)OCCCC
active: [2] 11 µM | [4] 13.9 µM and 11.8 µM | [7] 10.9 µM | [15] 14 µM
inactive: [1] | [2] | [3] | [5] | [6] | [7] | [8] | [9] | [10] | [12] | [13] | [14] | [15] | [16] | [17] | [18] | [19]

Fc1ccc(Oc2ccnc3cc(Cl)cc(Cl)c23)cc1
active: [1] 23.7 µM | [2] 18.6 µM | [4] 24.3 µM | [7] 12.1 µM | [10] 11.7 µM | [20] 16.4 µM | [13] 26.6 µM | [14] 35.3 µM | [15] 13.2 µM | [16] 18 µM | [18] 17.9 µM
inactive: [3] | [5] | [6] | [8] | [9] | [12] | [17] | [19]

COC(=O)C(C)Oc1ccc(Oc2ccc(Cl)cc2Cl)cc1 (centres undefined)
active: [10] 29.5 µM and 36.7 µM | [17] 25.1 µM | [18] 25.4 µM and 20 µM
inactive: [1] | [2] | [3] | [4] | [5] | [6] | [7] | [8] | [9] | [10] | [12] | [13] | [14] | [15] | [16] | [17] | [18] | [19]
